In PubChem BioAssay (NCI):
This is part of a sample that, as a whole, favours compounds with a hit. Of some 79,000 tested, about 15% had one in any assay. Values without a mark were called inactive. The source made the active and inactive calls. Cut-off read from the data, not from the text of the source: active = growth inhibition above about 70%; inactive = the rest.

Experiment: NCI Yeast Anticancer Drug Screen. Data for the mlh1 rad18 strain (AID 175)
Conditions: S. cerevisiae mlh1 rad18 strain growth inhibition; at 5.0 µM (retest, dose inferred, filed as 0.5); stronger effect = higher value
Procedure, shortened: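 Compound-treated yeast growth, normalised to vehicle controls. Strain bears defined DNA repair mutations.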

SMILES | growth inhibition
O=C1c2ccccc2C(=O)c2sc(Nc3cc(Cl)ccc3Cl)nc21 | 63%
OCC(c1ccccc1)c1ccccc1 | 11%
CN(C)c1nc(=NCc2ccco2)ss1 | 29%
C/C=C\C=N\NC(N)=S | 2%
O=C(/C=N/O)c1c(-c2ccccc2)[nH]c(-c2ccccc2)c1-c1ccccc1 | 31%
Cc1c2ccccc2c(CO)c2cc(F)c3ccccc3c12 | 95% (active)
O=C(O)Cc1cccc2c(=O)c3cccc([N+](=O)[O-])c3[nH]c12 | 28%
Cc1ccc(SC2=C(N(C)C)C(=O)c3ccccc3C2=O)cc1 | -3%
O=C1C(Cl)=C(Cl)C(=O)c2cc(Cl)c(Cl)cc21 | 60%
CC1=C(C2CO2)C(=O)C(C)=C(C2CO2)C1=O (stereo not given) | 60%
CCc1cc(CC)c(-c2ccco2)c(COC(=O)NC)c1 | -1%
COC(=O)C(=O)N(c1cc(C)ccc1C)c1cc(C)ccc1C | -3%
COC1=CC(=O)c2c(O)c3c(c(O)c2C1=O)C=C(C)OC3O (stereo not given) | -9%
O=[N+]([O-])c1ccccc1NCCO | 2%
CCCCCCCCCCCCCCCC[N+](C)(C)CC(=O)O | 5%
S=C(SSSSC(=S)N1CCCCC1)N1CCCCC1 | 57%
COC(O)C12OC3CO[Si](C(C)C)(C(C)C)O[Si](C(C)C)(C(C)C)OC3C1Oc1nc(=O)ccn12 (stereo not given) | 15%
O=C(O)c1ccccc1C(c1ccccc1)c1ccccc1 | 6%
OC(OC/C(I)=C(/I)COC(O)C(Cl)(Cl)Cl)C(Cl)(Cl)Cl (stereo not given) | 13%
COC(C)(C)[C@@H]1CCCN1C1=C(C)C(=O)OC1 | 90% (active)

SMILES | growth inhibition
COc1ccc(-c2nc(C)[nH]c(=O)c2Cc2c(O)ccc3ccccc23)cc1 | 2%
C1CCC(CCNCCC2CCCCC2)CC1 | 8%
CC1=C(C)C1[N+](=O)[O-] | 64%
COc1ccc2c(c1)OC(c1ccccc1O)CC2=O (stereo not given) | -70%
CCN(CC)c1ccc(NC(CC(O)c2ccccc2)c2ccccc2)cc1 (stereo not given) | -5%
COc1cc(/C=C/C(=O)c2ccc3ccccc3c2)cc(OC)c1OC | 37%
C=CC(=C)OC | 2%
O=C1OC(=O)c2ccc([N+](=O)[O-])c3cccc1c23 | 0%
CCCOC(=O)CSC#N | 41%
CCCCN(CCCC)CCCCCCNc1cc(OC)cc2cccnc12 | -4%
CN1C(Cl)=NS(=O)(=O)c2ccccc21 | 15%
COc1cc(C(=O)CBr)c2ccc(Cl)cc2n1 | 93% (active)
CCCCCCCCCCCCCCCC(=O)N(CCCN(CC)CC)C(C)CCCN(CC)CC (stereo not given) | 85% (active)
CC1(c2ccccc2)OC1C(=O)N(c1ccccc1)c1ccccc1 (stereo not given) | 21%
CCCCCCCNC1CCCc2cc(OC)ccc21 (stereo not given) | 20%
Cc1ccc(S(=O)(=O)NCCSCCSCCNS(=O)(=O)c2ccc(C)cc2)cc1 | -2%
COc1ccc(C2C3CCCC(C(c4ccc(OC)cc4)N2C)C32NC(=O)NC2=O)cc1 (stereo not given) | 29%
CC(C)OC1=C(Cl)C(=O)c2c(cccc2[N+](=O)[O-])C1=O | 41%
COC(=O)c1nnn(-c2ccc(Cl)cc2Cl)c1C(=O)c1ccc(Cl)c(Cl)c1 | 19%
O=Cc1cc2c(s1)C(=O)c1sccc1C2=O | 92% (active)

Same assay, conditions: S. cerevisiae mlh1 rad18 strain growth inhibition; at 50.0 µM (retest, dose inferred, filed as 5.0); stronger effect = higher value

SMILES | growth inhibition
O=C1c2ccccc2C(=O)c2sc(Nc3cc(Cl)ccc3Cl)nc21 | 98% (active)
OCC(c1ccccc1)c1ccccc1 | 22%
CN(C)c1nc(=NCc2ccco2)ss1 | 74% (active)
C/C=C\C=N\NC(N)=S | 1%
O=C(/C=N/O)c1c(-c2ccccc2)[nH]c(-c2ccccc2)c1-c1ccccc1 | 93% (active)
Cc1c2ccccc2c(CO)c2cc(F)c3ccccc3c12 | 98% (active)
O=C(O)Cc1cccc2c(=O)c3cccc([N+](=O)[O-])c3[nH]c12 | 86% (active)
Cc1ccc(SC2=C(N(C)C)C(=O)c3ccccc3C2=O)cc1 | 89% (active)
O=C1C(Cl)=C(Cl)C(=O)c2cc(Cl)c(Cl)cc21 | 97% (active)
CC1=C(C2CO2)C(=O)C(C)=C(C2CO2)C1=O (stereo not given) | 99% (active)
CCc1cc(CC)c(-c2ccco2)c(COC(=O)NC)c1 | 86% (active)
COC(=O)C(=O)N(c1cc(C)ccc1C)c1cc(C)ccc1C | 81% (active)
COC1=CC(=O)c2c(O)c3c(c(O)c2C1=O)C=C(C)OC3O (stereo not given) | 52%
O=[N+]([O-])c1ccccc1NCCO | 3%
CCCCCCCCCCCCCCCC[N+](C)(C)CC(=O)O | 97% (active)
S=C(SSSSC(=S)N1CCCCC1)N1CCCCC1 | 93% (active)
COC(O)C12OC3CO[Si](C(C)C)(C(C)C)O[Si](C(C)C)(C(C)C)OC3C1Oc1nc(=O)ccn12 (stereo not given) | 98% (active)
O=C(O)c1ccccc1C(c1ccccc1)c1ccccc1 | 84% (active)
OC(OC/C(I)=C(/I)COC(O)C(Cl)(Cl)Cl)C(Cl)(Cl)Cl (stereo not given) | 95% (active)
COC(C)(C)[C@@H]1CCCN1C1=C(C)C(=O)OC1 | 99% (active)

SMILES | growth inhibition
COc1ccc(-c2nc(C)[nH]c(=O)c2Cc2c(O)ccc3ccccc23)cc1 | 2%
C1CCC(CCNCCC2CCCCC2)CC1 | 99% (active)
CC1=C(C)C1[N+](=O)[O-] | 95% (active)
COc1ccc2c(c1)OC(c1ccccc1O)CC2=O (stereo not given) | -34%
CCN(CC)c1ccc(NC(CC(O)c2ccccc2)c2ccccc2)cc1 (stereo not given) | -7%
COc1cc(/C=C/C(=O)c2ccc3ccccc3c2)cc(OC)c1OC | 44%
C=CC(=C)OC | 4%
O=C1OC(=O)c2ccc([N+](=O)[O-])c3cccc1c23 | 13%
CCCOC(=O)CSC#N | 98% (active)
CCCCN(CCCC)CCCCCCNc1cc(OC)cc2cccnc12 | 9%
CN1C(Cl)=NS(=O)(=O)c2ccccc21 | 25%
COc1cc(C(=O)CBr)c2ccc(Cl)cc2n1 | 97% (active)
CCCCCCCCCCCCCCCC(=O)N(CCCN(CC)CC)C(C)CCCN(CC)CC (stereo not given) | 97% (active)
CC1(c2ccccc2)OC1C(=O)N(c1ccccc1)c1ccccc1 (stereo not given) | 97% (active)
CCCCCCCNC1CCCc2cc(OC)ccc21 (stereo not given) | 60%
Cc1ccc(S(=O)(=O)NCCSCCSCCNS(=O)(=O)c2ccc(C)cc2)cc1 | -2%
COc1ccc(C2C3CCCC(C(c4ccc(OC)cc4)N2C)C32NC(=O)NC2=O)cc1 (stereo not given) | 95% (active)
CC(C)OC1=C(Cl)C(=O)c2c(cccc2[N+](=O)[O-])C1=O | 100% (active)
COC(=O)c1nnn(-c2ccc(Cl)cc2Cl)c1C(=O)c1ccc(Cl)c(Cl)c1 | 99% (active)
O=Cc1cc2c(s1)C(=O)c1sccc1C2=O | 99% (active)
